Test systems include SR leukemia; RPMI-8226 leukemia; OVCAR-8 ovarian; OVCAR-4 ovarian; SK-OV-3 ovarian; IGROV1 ovarian; OVCAR-3 ovarian; HS 578T breast; NCI/ADR-RES ovarian; T-47D breast; BT-549 breast; MDA-MB-435 melanoma; SW-620 colon; HCT-116 colon; HCC-2998 colon; KM12 colon; MDA-MB-468 breast; MCF7 breast; OVCAR-5 ovarian.
Common to all, as to experiment: NCI-60 one-dose screen, 48 h (100 = growth as untreated, 0 = no growth, -100 = all killed)
What all share (conditions): 10 µM unless noted

This is part of a sample that, as a whole, favours compounds with a hit. Of some 83,000 tested, about 20% had one in any assay.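 Assay: single dose, 48 h. Readout: percent growth (0 = no net growth; negative = cell death). Active: <10.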 A number with no mark means an inactive call. The source made the active and inactive calls.

As to `CCCSc1nc(Nc2ccc(S(N)(=O)=O)cc2)c(C#N)c(-c2cc(OC)c(OC)c(OC)c2)n1`, the growth was 6.66% (active) in the assay with SR leukemia; 3.5% (active) in the assay on RPMI-8226 leukemia; 10.2% with OVCAR-8 ovarian; 27.5% in the assay on OVCAR-4 ovarian; 64.9% with SK-OV-3 ovarian; 34.9% with IGROV1 ovarian. Further, the growth with OVCAR-3 ovarian was 24.6%; in the assay on HS 578T breast, 30.7%; in the assay on NCI/ADR-RES ovarian it was 15.1%; in the assay with T-47D breast, -11.4% (active); with BT-549 breast, 16.5%; in the assay on MDA-MB-435 melanoma it was 23%. Further, the growth in the assay with SW-620 colon is 30%; with HCT-116 colon, 11.4%; in the assay on HCC-2998 colon, 43.6%; with KM12 colon, 12.7%; in the assay on MDA-MB-468 breast, 30.5%.
Regarding `CCN1C(=O)N(CC)C2NNC(Sc3c(C(=O)O)c4ccccc4n(C4CCCC4)c3=O)=NC21` (centres undefined), the growth with SR leukemia was 22.4%; in the assay on RPMI-8226 leukemia, 24.8%; with OVCAR-8 ovarian it was 4.93% (active); in the assay with OVCAR-4 ovarian it was 61.8%; with SK-OV-3 ovarian it was 32.8%; with IGROV1 ovarian, 29.6%. The growth in the assay with OVCAR-3 ovarian is -32.5% (active); in the assay on HS 578T breast, 7.18% (active); in the assay on NCI/ADR-RES ovarian, 25.1%; in the assay with T-47D breast, 61.4%; with BT-549 breast, 6.1% (active); with MDA-MB-435 melanoma, -29.3% (active). In addition, the growth in the assay on SW-620 colon is 30.6%; in the assay on MCF7 breast, 16.6%; in the assay with HCT-116 colon it was 4.07% (active); with HCC-2998 colon, 26.4%; in the assay on KM12 colon, 3.71% (active); in the assay on MDA-MB-468 breast it was 58.1%.
`CN(C)c1nc(NCCNS(=O)(=O)c2ccc(C(=O)/C=C/c3ccc(C(F)(F)F)cc3)cc2)nc(Nc2ccc(F)cc2)n1`: the growth with SR leukemia is -26.2% (active); with RPMI-8226 leukemia, 0.159% (active); in the assay with OVCAR-8 ovarian, -62.1% (active); in the assay with OVCAR-4 ovarian, 11.6%; in the assay with SK-OV-3 ovarian, 66%; in the assay with IGROV1 ovarian, -40.6% (active). The growth is -86.7% (active) with OVCAR-3 ovarian; 52.1% in the assay with HS 578T breast; -54.3% (active) with NCI/ADR-RES ovarian; 15.7% in the assay on T-47D breast; -71.2% (active) in the assay with BT-549 breast; -81.1% (active) in the assay on MDA-MB-435 melanoma. Further, the growth in the assay with SW-620 colon is -77.1% (active); in the assay on MCF7 breast it was -78.6% (active); in the assay with HCT-116 colon it was -59.1% (active); in the assay on HCC-2998 colon, -95.7% (active); with KM12 colon, -78.9% (active); in the assay with MDA-MB-468 breast it was -23.6% (active).
On to `S=C(NCCc1ccccc1)Nc1ccc(OCc2nc3ccccc3[nH]2)cc1`, for which the growth in the assay on SR leukemia is 95.7%; in the assay with RPMI-8226 leukemia, 101%; with OVCAR-8 ovarian it was 102%; with OVCAR-4 ovarian it was 108%; in the assay with SK-OV-3 ovarian, 99.4%; in the assay with IGROV1 ovarian, 113%. Further, the growth in the assay on OVCAR-3 ovarian is 112%; in the assay with HS 578T breast, 109%; in the assay with NCI/ADR-RES ovarian it was 110%; in the assay with T-47D breast, 103%; in the assay with BT-549 breast, 109%; with MDA-MB-435 melanoma it was 105%. Further, the growth in the assay with SW-620 colon was 107%; in the assay with MCF7 breast, 95.3%; in the assay on HCT-116 colon, 103%; in the assay with HCC-2998 colon it was 114%; in the assay with KM12 colon, 103%; in the assay on MDA-MB-468 breast, 99.5%.
Turning to `Cc1ccc(-c2nc(C#N)c(S(=O)(=O)N3CCN(S(=O)(=O)c4ccccc4)CC3)o2)cc1`, the growth in the assay on SR leukemia was -48.1% (active); in the assay with RPMI-8226 leukemia, -24.5% (active); in the assay with OVCAR-8 ovarian, 1.2% (active); in the assay with OVCAR-4 ovarian it was -1.2% (active); with SK-OV-3 ovarian, 115%; in the assay with IGROV1 ovarian it was -63.6% (active). In addition, the growth in the assay with OVCAR-3 ovarian is 1.2% (active); in the assay on HS 578T breast, 65.5%; with NCI/ADR-RES ovarian, 4.76% (active); in the assay on T-47D breast, -1.54% (active); with BT-549 breast it was -19% (active); in the assay on MDA-MB-435 melanoma it was 30.1%. For the same molecule, the growth is -86.9% (active) in the assay on SW-620 colon; -30.6% (active) with MCF7 breast; -81.4% (active) in the assay with HCT-116 colon; 56.2% in the assay with HCC-2998 colon; 77.4% in the assay on KM12 colon; -49.3% (active) in the assay with MDA-MB-468 breast.
As for `N#Cc1c(-c2cccc3ccccc23)cc(-c2cccc(OCC(=O)O)c2)[nH]c1=O`, the growth was 87.2% in the assay on SR leukemia; 96.5% in the assay with RPMI-8226 leukemia; 98.9% in the assay with OVCAR-8 ovarian; 89.9% in the assay on OVCAR-5 ovarian; 91.9% in the assay with OVCAR-4 ovarian; 108% in the assay on SK-OV-3 ovarian. In addition, the growth with OVCAR-3 ovarian is 104%; in the assay on NCI/ADR-RES ovarian, 99%; with T-47D breast, 105%; in the assay on BT-549 breast it was 114%; in the assay with MDA-MB-435 melanoma, 101%; in the assay with MCF7 breast it was 96.1%. Further, the growth in the assay with HCT-116 colon is 103%; in the assay on HCC-2998 colon, 110%; in the assay on KM12 colon it was 103%; in the assay on MDA-MB-468 breast, 98.7%.
`CN(C)CCOc1ccc(C(=O)C2[C@H](c3ccc(Cl)cc3)[C@@H](c3ccccc3)NC23C(=O)Nc2ccc(Br)cc23)cc1` (some centres undefined): the growth with SR leukemia was -36.4% (active); with RPMI-8226 leukemia, -30.8% (active); in the assay with OVCAR-8 ovarian, -61.8% (active); in the assay on OVCAR-4 ovarian, 33.9%; in the assay on SK-OV-3 ovarian, 96%; in the assay on IGROV1 ovarian it was 29.1%. Also, the growth was -4.55% (active) in the assay on OVCAR-3 ovarian; 58.7% with HS 578T breast; 23% in the assay on NCI/ADR-RES ovarian; 42% in the assay on T-47D breast; 67% with BT-549 breast; -66.5% (active) in the assay with MDA-MB-435 melanoma. In addition, the growth was -80% (active) in the assay on SW-620 colon; -59.8% (active) with MCF7 breast; -96.6% (active) with HCT-116 colon; -94.4% (active) in the assay with HCC-2998 colon; -48.4% (active) in the assay on KM12 colon; -84.7% (active) in the assay with MDA-MB-468 breast.
For the molecule `COc1cccc(-c2c(C#N)c(-c3ccc(Cl)cc3)nc3n[nH]c(-c4ccc(Cl)cc4)c23)c1`, the growth was 16.3% with SR leukemia; 7.25% (active) in the assay on RPMI-8226 leukemia; 48.3% in the assay on OVCAR-8 ovarian; 69% in the assay on OVCAR-5 ovarian; 26.5% with OVCAR-4 ovarian; 43.9% in the assay with SK-OV-3 ovarian. Moreover, the growth in the assay with OVCAR-3 ovarian is 58%; with NCI/ADR-RES ovarian it was 59.3%; in the assay on T-47D breast it was 9.68% (active); in the assay on BT-549 breast, 44%; in the assay on MDA-MB-435 melanoma, 46%; with MCF7 breast, 36.2%. Further, the growth in the assay with HCT-116 colon is 20.6%; in the assay on HCC-2998 colon it was 56.6%; in the assay on KM12 colon, 32.5%; in the assay on MDA-MB-468 breast, 61%.

The values are drawn from PubChem BioAssay (NCI).
